Experimental data from PubChem BioAssay (EPA / NIEHS).
Results filed as inconclusive are left out. Activity calls are given as the source filed them. The calls were made as follows: active = hit-call score of the fitted dose curve at least 0.9, where 1 is the maximum; inconclusive = response in the unintended direction; inactive = score below 0.9.

Assay: CLD_ACTIN_24hr: CellzDirect (CLD) Gene Expression Assay for Baseline Control (Actin) at 24 hours (AID 2283670)
Protocol: CLD_24hr is a cell-based, multiplexed-readout assay that uses hepatocyte, a human liver primary cell, with measurements taken at 24 hours after chemical dosing in a 96-well plate.CLD_ACTIN_24hr is one of 16 assay component(s) measured or calculated from the CLD_24hr assay. It is designed to make measurements of mRNA induction, a form of inducible reporter, as detected with chemiluminescence signals by Quantitative Nuclease Protection Assay (qNPA) technology.Data from the assay component CLD_ACTIN_24hr was analyzed at the endpoint, CLD_ACTIN_24hr, in the positive analysis fitting direction relative to DMSO as the negative control and baseline of activity. Using a type of inducible reporter, gain-of-signal activity can be used to understand changes in the reporter gene as they relate to the gene ACTA1. Furthermore, this assay endpoint can be referred to as a secondary readout, because this assay has produced multiple assay endpoints where this one serves a background control function. To generalize the intended target to other relatable targets, this assay endpoint is annotated to the background measurement intended target family, where subfamily is baseline control.
Human hepatocyte cultures were treated daily for two consecutive days with fresh dosing solutions containing appropriate concentrations of the 320 ToxCast chemicals (chemical identities were blinded to CellzDirect and other ToxCast collaborators), vehicle control (0.2% DMSO), and positive control inducers as summarized in Table 1. Due to the large number of treatment groups and chemicals examined, the ToxCast chemicals were divided into two groups (spanning two independent cultures of hepatocytes from separate donor preparations (Hu778: ToxCast plates 1 and 2; Hu776: ToxCast plates 3 and 4). Each preparation of human hepatocyte cultures was treated with respective vehicle control, medium only control, set of six positive controls/reference chemicals for the five hepatic receptor pathways, and a subset of eight of the ToxCast chemicals (indoxacarb, pyrithiobac-sodium, norflurazon, cyhalofop-butyl, methomyl, thiram, acetochlor, and propiconazole). These replicate data, coupled with internal replicates designed within the blinded ToxCast chemical library, provided additional data to evaluate interindividual differences between hepatocyte preparations and their potential impact on chemical profiles.Cell morphology and integrity were evaluated using phase-contrast microscopy as an indicator of hepatocyte cell health (Tyson & Green, 1987). Cultures for each treatment group (i.e., media, vehicle [0.2% DMSO], positive control inducers [multiple concentrations], and the ToxCast chemicals [multiple concentrations]) were observed and cell morphology was assessed relative to vehicle control cultures at each harvest time point (0, 6, 24, or 48 h). […] Images were evaluated at the conclusion of the study to assess changes in cell integrity and account for the effects of chemical exposure on uncharacteristic changes in concentration-dependent gene expression profiles. The results from these determinations of apparent cytotoxicity were annotated (yes/no) alongside the corresponding qNPA data for reference.At the conclusion of each treatment period, hepatocyte cultures (96-well) were washed with 1 volume of HBSS, lysed by addition of 25 ul ArrayPlate lysis buffer (HTG, Tucson, AZ), and 70 ul/well of Denaturation Oil, denatured by incubation at 95C for 10 min, and frozen at approximately -70C until analysis by nuclease protection assay (qNPA) (Roberts et al., 2007). For qNPA analysis, cell lysates were thawed at 50C for approximately 30 min, qNPA probes were added, and samples were incubated at 95C for 10 min to begin the detection process by denaturing the target RNA, dissociating the duplexes and secondary structure hybridization. At the conclusion of the hybridization period, S1 nuclease reagent was added to each sample to digest all nonprotected nucleotides at 50C for 60-90 min. […]
For CNC(=O)CSP(=S)(OC)OC, the outcome was “inactive”.
For CCS(=O)(=O)c1cccnc1S(=O)(=O)NC(=O)Nc1nc(OC)cc(OC)n1, the outcome was “inactive”.
In the case of Oc1ccc(Cl)cc1Cc1ccccc1, the outcome was “inactive”.
In the case of CC1(c2ccc(Oc3ccccc3)cc2)OC(=O)N(Nc2ccccc2)C1=O (stereo unspecified), the outcome was “inactive”.
With N#CN the outcome was “inactive”.
In the case of CNC(=O)Oc1ccccc1OC(C)C, the outcome was “inactive”.
In the case of CC[C@H](C)[C@H]1O[C@]2(C=C[C@@H]1C)C[C@@H]1C[C@@H](C/C=C(\C)[C@@H](O[C@H]3C[C@H](OC)[C@@H](O[C@H]4C[C@H](OC)[C@@H](O)[C@H](C)O4)[C@H](C)O3)[C@@H](C)/C=C/C=C3\CO[C@@H]4[C@H](O)C(C)=C[C@@H](C(=O)O1)[C@]34O)O2 (tested in a mixture with another compound), the outcome was “inactive”.
In the case of O=C(O)COc1ccc(Cl)cc1Cl, the outcome was “inactive”.
With [2H]C1([2H])[n+]2ccccc2-c2cccc[n+]2C1([2H])[2H] the outcome was “inactive”.
For O=[N+]([O-])c1c(Cl)c(Cl)c(Cl)c(Cl)c1Cl, the outcome was “inactive”.
With COC(=O)c1ccccc1S(=O)(=O)NC(=O)Nc1nc(C)nc(OC)n1 the outcome was “inactive”.
With COC(=O)c1ccccc1S(=O)(=O)NC(=O)N(C)c1nc(C)nc(OC)n1 the outcome was “inactive”.
For O=C1c2ccccc2C(=O)N1SC(Cl)(Cl)Cl, the outcome was “inactive”.
In the case of CCOc1nc(NC)nc(NC(=O)NS(=O)(=O)c2ccccc2C(=O)OC)n1, the outcome was “inactive”.
With Cc1[nH]c(=O)n(C(C)(C)C)c(=O)c1Cl the outcome was “inactive”.
For COc1cc(OC)nc(NC(=O)NS(=O)(=O)c2cc(NC=O)ccc2C(=O)N(C)C)n1, the outcome was “inactive”.
With CNC(=O)Oc1cccc(N=CN(C)C)c1 the outcome was “inactive”.
For Cc1cc(C)nc(NC(=O)NS(=O)(=O)c2ccccc2C(=O)OC2COC2)n1, the outcome was “inactive”.
With O=C(NC(=O)c1c(F)cccc1F)Nc1ccc(OC(F)(F)C(F)OC(F)(F)F)c(Cl)c1 (stereo unspecified) the outcome was “inactive”.
With Oc1cc(Cl)ccc1Oc1ccc(Cl)cc1Cl the outcome was “inactive”.
For O=C(O)CCCOc1ccc(Cl)cc1Cl, the outcome was “inactive”.
With COP(=O)(OC)OC=C(Cl)Cl the outcome was “inactive”.
With CN1CSC(=S)N(C)C1 the outcome was “inactive”.
In the case of CC(C)N(C(=O)COc1nnc(C(F)(F)F)s1)c1ccc(F)cc1, the outcome was “inactive”.
With O=S1OCC2C(CO1)C1(Cl)C(Cl)=C(Cl)C2(Cl)C1(Cl)Cl (stereo unspecified) the outcome was “inactive”.
For O=[N+]([O-])/N=C1\NCCN1Cc1ccc(Cl)nc1, the outcome was “inactive”.
